# Laboratory results taken from ChEMBL document CHEMBL3988442, “University of Dundee, Small-Polar-MMV Screening Library” (2021).
# Among all 69,000 compounds or so, about 950 (1.4%) showed an effect of 50% or more. The full list was thinned out, with strong results kept by preference.
# Tested on: Mycobacterium tuberculosis
# Experiment: Cornell M. t heat shock assay; further: in the data most compounds retested in dose-response had high values
# Assay type: functional, organism-based
# Parameters: dose or concentration left out as unconfirmed
row,SMILES,Percent Effect
1,Cc1cc(NCCSc2nccn2C)n2ncnc2n1,-35.12%
2,CS(=O)(=O)NC[C@]12COC[C@H]1CN(Cc1ccc3c(c1)OCO3)C2.O=C(O)C(F)(F)F,3.977%
3,Cc1ccc(N2N=C(C(=O)NCC3CC3)S(=O)(=O)c3cccnc32)cc1,9.457%
4,CCn1ccnc1CNCC(c1ccc(C)s1)N1CCOCC1 (stereo not given),-18.67%
5,Cn1cc(CN2C[C@@H]3COC[C@]3(CNC(=O)c3ccccc3)C2)cn1.O=C(O)C(F)(F)F,-17.03%
6,COCCCN(Cc1ccccn1)Cc1ccnn1C1CCCCO1.O=C(O)CC(O)(CC(=O)O)C(=O)O (stereo not given),-20.24%
7,Cc1noc(C(C)C)c1C(=O)NCCCN1CCNCC1.Cl,0.9177%
8,O=C(C1CCC1)N1C[C@@H]2CC[C@H](C1)N(S(=O)(=O)c1ccccc1)C2,-12.74%
9,Cc1ccc(CN(CCCn2ccnc2)Cc2c(F)cccc2F)s1.O=C(O)CC(O)(CC(=O)O)C(=O)O,103.6%
10,Cc1ccccc1CS(=O)(=O)c1nnc(C(C)NC(=O)OC(C)(C)C)o1 (stereo not given),89.48%
11,Cc1nn(C)cc1S(=O)(=O)NCC(c1ccccc1)N1CCCCCC1.Cl (stereo not given),-15.55%
12,COCCNC(=O)C(C)N1CCN(C)CC1.O=C(O)C(=O)O (stereo not given),1.358%
13,Cc1[nH]/c(=N\C(=O)c2csc(NC3CC3)n2)sc1C,102.4%
14,O=c1[nH]c(CCN2CCCCC2Cn2cccn2)nc2ccccc12 (stereo not given),29.01%
15,Cc1cc(C)n(CC2CCCN2CC(=O)Nc2cc(C(C)C)no2)n1 (stereo not given),66.41%
16,CNc1ncc(-c2ccc(NC(=O)[C@@H]3CCCCN3)cc2)cn1,-9.316%
17,NC(=O)c1ccc(CN2C(=O)C3(CCNCC3)Nc3ccccc32)cc1,0.2477%
18,CCN(CC)Cc1cn2c(n1)CN(C(=O)c1cc(C)on1)CC2.O=C(O)C(F)(F)F,-2.302%
19,O=C(O)C(F)(F)F.O=C(c1cscn1)N1CC[C@]2(C[C@@H](OCCN3CCCC3)CO2)C1,0.0126%
20,Cc1ccc(C(=O)N2CC(=O)N(Cc3cccs3)CC(O)C2)cc1 (stereo not given),58.25%

row,SMILES,Percent Effect
1,CCN1CCC2(CC1)CC(NC(=O)c1c[nH]cn1)c1ccccc1O2 (stereo not given),11.74%
2,CCN(CC)CCN1CC[C@H]2OCC[C@@]2(C(=O)N2CCOCC2)C1.O=C(O)C(F)(F)F.O=C(O)C(F)(F)F,6.776%
3,Cc1ccc(C(=O)N2CCC3(CCN(C(=O)c4cccnc4)C3)CC2)o1.O=C(O)C(F)(F)F,1.785%
4,CN(C(=O)C1CCOCC1)[C@@H]1CCC[C@@H](N2CCCC2)[C@@H]1O,60.86%
5,COc1cccc(CN2CC(O)CN(S(C)(=O)=O)CC2=O)c1OC (stereo not given),29.18%
6,CCOC1COC2(CCN(CC3CC3)CC2)C1.O=C(O)C(F)(F)F (stereo not given),-11.36%
7,CC(C)c1cc(C(=O)N2C[C@H]3CC[C@@H]2CN(Cc2cscn2)C3)no1,37.62%
8,CCOC(=O)CSc1nnc([C@@H](N)C(C)C)o1.Cl,-3.757%
9,CCc1ccc2c(C3CN(C(C)=O)C3)ncn2c1,-5.457%
10,Cc1cc(C)c(CNC(=O)NCCNc2cnccn2)c(=O)[nH]1,-7.276%
11,Cc1cccc(CN2C(=O)CCC23CCNCC3)n1.O=C(O)C(F)(F)F.O=C(O)C(F)(F)F,-5.538%
12,CC(C)NC(=O)[C@@H]1C[C@@H]2CCN(Cc3ccoc3)C[C@H]2O1.O=C(O)C(F)(F)F,43.76%
13,NC[C@H]1CC[C@H](C(NC(=O)c2cccc(F)c2)c2ccccn2)CC1 (stereo not given in full),107.2%
14,Cc1cnn(CC(C)NCc2csc(-c3ccsc3)n2)c1 (stereo not given),27.16%
15,CN(C(=O)C1CCOCC1)[C@@H]1CCC[C@@H](N2CCOCC2)[C@@H]1O,-10.17%
16,O=C(O)C(F)(F)F.O=C1C[C@H]2[C@@H](CCN2C(=O)c2ccc[nH]2)N1CCN1CCCC1,-37.83%
17,Cc1cnc(C(=O)N2C[C@H]3CC[C@@H]2CN(c2cnccn2)C3)cn1,-7.052%
18,CCCC1CN(CC(C)C)C(=O)c2cccnc2O1 (stereo not given),-5.035%
19,CC(NC(=O)OC(C)(C)C)c1nnc(S(=O)(=O)Cc2ccc(Cl)cc2)o1 (stereo not given),103.1%
20,CCNC(=O)c1cn2cc(-c3ccccc3Cl)n(CC3CC3)c(=O)c2n1,99.63%

row,SMILES,Percent Effect
1,CC(C)CCn1c(=O)nc2n1C(=O)N(c1ccc(F)cc1)C2,4.203%
2,Cc1oncc1C(=O)N1CC[C@@H]2[C@@H]1CC(=O)N2Cc1cccnc1.O=C(O)C(F)(F)F,26.27%
3,Clc1ccccc1C1(c2ccnc(C3CCCC3)n2)CCNCC1,57.06%
4,Cc1cnc(CN(C)C2CCN(CC(=O)Nc3nncs3)C2)o1.O=C(O)C(F)(F)F (stereo not given),-4.89%
5,Cc1cc(NCCCNS(C)(=O)=O)nc2ccccc12,-11.41%
6,Clc1ccc(C2(CNC3=NCCN3)CCCCC2)cc1.I,77.48%
7,Cc1ccc2c(c1)C1(CCNCC1)CC2OCC1CC1 (stereo not given),13.82%
8,CN(C)[C@@H]1CCN(C(=O)c2ccsc2)[C@H]1Cc1cccnc1.O=C(O)C(F)(F)F.O=C(O)C(F)(F)F,-16.81%
9,COc1cc(C)cc(C(C(=O)O)N(C)Cc2ccon2)c1OC (stereo not given),14.77%
10,CC(CCSc1ccccc1)N1CCN(C(=O)c2ccccc2O)CC1 (stereo not given),35.88%
11,CCOc1ccc(Cl)cc1C1CCCN1.Cl (stereo not given),-11.35%
12,Fc1cc(F)cc(CN2CCC(c3cc4ncccc4cn3)CC2)c1,17.06%
13,CC(C)N1Cc2c(C(=O)N3CCOCC3)nn(C)c2C1.O=C(O)C(F)(F)F.O=C(O)C(F)(F)F,-12.04%
14,CN(C)CCOCC1CN(Cc2cccs2)Cc2ccnn2C1.O=C(O)C(F)(F)F.O=C(O)C(F)(F)F.O=C(O)C(F)(F)F (stereo not given),-22.31%
15,CNC(=O)CN1CCOCC12CCN(C(=O)c1ccccc1)CC2.O=C(O)C(F)(F)F,-17.78%
16,CCc1cnc(N2CCC3(CC(=O)N(Cc4csc(C)n4)C3)C2)nc1.O=C(O)C(F)(F)F (stereo not given),1.546%
17,CCc1cnc(N)nc1N[C@@H](C)c1ncccc1C,-10.37%
18,COCCN1C[C@H]2CC[C@@H]1CN(Cc1cc(=O)c3cc(C)ccc3[nH]1)C2,51.84%
19,CC(=O)Nc1nccn1Cc1ccccc1Cl,63.7%
20,c1ccc2nc(N3CCOC(Cn4cccn4)C3)cnc2c1 (stereo not given),-17.06%
